PubChem BioAssay (NCI)
Compounds without any hit were thinned out: in the full panel of roughly 79,000, 15% have a hit. Active and inactive are the calls of the source. No stated cut-off is given here; in the data, active means growth inhibition above about 70%; inactive means the rest. Residues, ends and D or L forms follow the SMILES beside them. *: point of attachment. Fmoc = O=C(OCC1c2ccccc2-c2ccccc21)*; Boc = CC(C)(C)OC(=O)*

Key:
[1] = NCI Yeast Anticancer Drug Screen. Data for the wt1 strain (AID 149);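 further: 0% = growth of vehicle-treated wt1 cultures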; details: S. cerevisiae wt1 strain (SPY 50644) growth inhibition, active compounds read high
In short: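 Readout: yeast growth inhibition, normalised to vehicle controls, in the wt1 strain exposed to test compounds.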

[2] = NCI Yeast Anticancer Drug Screen. Data for the rad50EPP+ strain (AID 151);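 further: 0% = growth of vehicle-treated control cultures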; details: S. cerevisiae rad50 mutant strain, active compounds read high
In short: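 rad50EPP+ yeast treated with test compounds. Readout: growth vs vehicle control.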

[3] = NCI Yeast Anticancer Drug Screen. Data for the mgt1 strain (AID 153); details: S. cerevisiae mgt1 mutant growth inhibition, active compounds read high
In short: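 Growth inhibition relative to vehicle controls was scored for the mgt1 yeast strain after compound exposure.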

[4] = NCI Yeast Anticancer Drug Screen. Data for the rad50 strain (AID 155);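 further: 0% = growth of vehicle-only cultures of the same strain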; details: S. cerevisiae rad50 strain growth inhibition, active compounds read high
In short: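 Compounds were tested on a yeast strain with an engineered DNA damage repair alteration; the reported value is growth inhibition normalised to vehicle treatment.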

[5] = NCI Yeast Anticancer Drug Screen. Data for the mec2-1 strain (AID 157); details: S. cerevisiae mec2-1 strain, active compounds read high
In short: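 Growth inhibition is read against vehicle-treated controls after compound exposure of the mec2-1 yeast strain, which is defective in DNA damage repair or cell cycle control.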

[6] = NCI Yeast Anticancer Drug Screen. Data for the rad14 strain (AID 159);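 further: 0% = growth of vehicle-treated control cultures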; details: S. cerevisiae rad14 strain growth inhibition, active compounds read high
In short: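 Compound-treated yeast with a defined DNA-repair lesion; growth inhibition normalised to vehicle-treated cultures.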

[7] = NCI Yeast Anticancer Drug Screen. Data for the sgs1 mgt1 strain (AID 161);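 further: 0% = growth of cultures given vehicle only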; details: S. cerevisiae sgs1 mgt1 strain, active compounds read high
In short: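 Percent growth inhibition was derived by comparing compound-exposed mutant yeast with vehicle-exposed cultures. The strain carries alterations in DNA damage repair.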

[8] = NCI Yeast Anticancer Drug Screen. Data for the CLN2oe strain (AID 163);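 further: 0% = growth of vehicle-only control cultures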; details: S. cerevisiae CLN2oe strain, active compounds read high
In short: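 Compound-treated yeast; growth vs vehicle ctrl = % inhibition. Genetically altered strain (cell-cycle control).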

[9] = NCI Yeast Anticancer Drug Screen. Data for the cln2 rad14 strain (AID 165);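 further: 0% = growth equal to vehicle treated cultures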; details: S. cerevisiae cln2 rad14 strain, active compounds read high
In short: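 Growth inhibition, relative to vehicle-treated controls, is the read-out. The test organism is a yeast strain with defined genetic alterations, cln2 rad14.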

[10] = NCI Yeast Anticancer Drug Screen. Data for the bub3 strain (AID 167); details: S. cerevisiae bub3 mutant strain, active compounds read high
In short: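 Growth of a checkpoint-deficient yeast mutant is measured after compound exposure. Values represent inhibition relative to vehicle.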

[11] = NCI Yeast Anticancer Drug Screen. Data for the wt2 strain (AID 169);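 further: 0% = growth of vehicle-treated yeast cultures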; details: S. cerevisiae wt2 strain growth inhibition, active compounds read high
In short: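 Compound exposure of yeast; growth compared with vehicle controls; inhibition reported.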

[12] = NCI Yeast Anticancer Drug Screen. Data for the mlh1 strain (AID 171);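 further: 0% = growth of vehicle-treated control cultures of the same strain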; details: S. cerevisiae mlh1 strain growth inhibition, active compounds read high
In short: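 Compounds are applied to a genetically altered yeast strain, and its growth is compared with that of vehicle-treated cultures to give percent inhibition.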

[13] = NCI Yeast Anticancer Drug Screen. Data for the sgs1 strain (AID 173);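 further: 0% = growth of vehicle-only control cultures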; details: S. cerevisiae sgs1 mutant, active compounds read high
In short: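 Compounds applied to genetically altered yeast; growth compared with vehicle-treated cultures to give % inhibition.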

[14] = NCI Yeast Anticancer Drug Screen. Data for the mlh1 rad18 strain (AID 175); details: S. cerevisiae mlh1 rad18 strain growth inhibition, active compounds read high
In short: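 Cells of a genetically altered yeast strain, deficient in DNA damage repair, were treated with compound. Their growth was then compared with that of vehicle-treated cultures to give inhibition.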

[15] = NCI Yeast Anticancer Drug Screen. Data for the rad18 strain (AID 177); details: S. cerevisiae rad18 mutant growth inhibition, active compounds read high
In short: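 Compounds are applied to a repair-deficient yeast strain, and growth is compared with that of vehicle-treated cultures to give percent inhibition.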

[16] = at 5.0 µM (retest, dose inferred, filed as 0.5)
[17] = at 50.0 µM (retest, dose inferred, filed as 5.0)

Measured: growth inhibition

Cc1cccc(C)c1NC(=O)C(C#N)C1=C(Cl)C(=O)c2ccccc2C1=O (centres undefined)
inactive: [1]; at 1.2 µM -24% | [1]; at 3.7 µM 24% | [2]; at 1.2 µM 14% | [2]; at 3.7 µM 67% | [3]; at 1.2 µM -4% | [4]; at 1.2 µM -11% | [4]; at 3.7 µM 23% | [5]; at 1.2 µM -7% | [5]; at 3.7 µM 62% | [6]; at 1.2 µM -2% | [8]; at 1.2 µM 3% | [8]; at 3.7 µM 16% | [9]; [16] 65% | [10]; at 1.2 µM 6% | [11]; at 1.2 µM -22% | [11]; at 3.7 µM 35% | [12]; at 1.2 µM -4% | [13]; at 1.2 µM 8% | [13]; at 3.7 µM 45% | [15]; at 1.2 µM -32% | [15]; at 3.7 µM -1%
active: [1]; at 11.0 µM 94% | [1]; at 33.0 µM 98% | [1]; at 100.0 µM 97% | [2]; at 11.0 µM 98% | [2]; at 33.0 µM 98% | [2]; at 100.0 µM 96% | [3]; at 3.7 µM 78% | [3]; at 11.0 µM 98% | [3]; at 33.0 µM 98% | [3]; at 100.0 µM 98% | [4]; [16] 95% | [4]; at 11.0 µM 97% | [4]; at 33.0 µM 97% | [4]; [17] 96% | [4]; at 50.0 µM 91.2% | [4]; at 100.0 µM 96% | [5]; [16] 99% | [5]; at 11.0 µM 98% | [5]; at 33.0 µM 98% | [5]; [17] 99% | [5]; at 50.0 µM 93.1% | [5]; at 100.0 µM 98% | [6]; at 3.7 µM 88% | [6]; at 11.0 µM 98% | [6]; at 33.0 µM 98% | [6]; at 100.0 µM 97% | [7]; [16] 99% | [7]; [17] 99% | [7]; at 50.0 µM 93.7% | [8]; at 11.0 µM 77% | [8]; at 33.0 µM 97% | [8]; at 100.0 µM 96% | [9]; [17] 98% | [9]; at 50.0 µM 92.8% | [10]; at 3.7 µM 70% | [10]; [16] 99% | [10]; at 11.0 µM 97% | [10]; at 33.0 µM 97% | [10]; [17] 98% | [10]; at 50.0 µM 92.2% | [10]; at 100.0 µM 95% | [11]; at 11.0 µM 98% | [11]; at 33.0 µM 98% | [11]; at 100.0 µM 98% | [12]; at 3.7 µM 78% | [12]; at 11.0 µM 98% | [12]; at 33.0 µM 98% | [12]; at 100.0 µM 98% | [13]; at 11.0 µM 97% | [13]; at 33.0 µM 98% | [13]; at 100.0 µM 97% | [14]; [16] 98% | [14]; [17] 98% | [14]; at 50.0 µM 91.7% | [15]; at 11.0 µM 92% | [15]; at 33.0 µM 97% | [15]; at 100.0 µM 96%

CC(C)(C)OC(=O)NCCCCC(NC(=O)C(Cc1c[nH]c2ccccc12)NC(=O)OCC1c2ccccc2-c2ccccc21)C(=O)O (centres undefined) (Fmoc-Trp-Lys(Boc)-OH; configuration not given here)
active: [3]; at 100.0 µM 75% | [6]; at 100.0 µM 70% | [9]; at 50.0 µM 82.8% | [12]; at 100.0 µM 70%
inactive: [1]; at 1.2 µM -2% | [1]; at 3.7 µM -2% | [1]; at 11.0 µM -3% | [1]; at 33.0 µM 2% | [1]; at 100.0 µM 50% | [2]; at 1.2 µM -1% | [2]; at 3.7 µM 0% | [2]; at 11.0 µM 2% | [2]; at 33.0 µM 2% | [2]; at 100.0 µM -5% | [3]; at 1.2 µM 0% | [3]; at 3.7 µM 2% | [3]; at 11.0 µM -4% | [3]; at 33.0 µM 8% | [4]; at 1.2 µM -3% | [4]; at 3.7 µM -1% | [4]; [16] -19% | [4]; at 11.0 µM -3% | [4]; at 33.0 µM 11% | [4]; [17] 22% | [4]; at 50.0 µM 15.4% | [4]; at 100.0 µM 56% | [5]; at 1.2 µM -1% | [5]; at 3.7 µM -4% | [5]; [16] 1% | [5]; at 11.0 µM -4% | [5]; at 33.0 µM 9% | [5]; [17] 36% | [5]; at 50.0 µM 42.6% | [5]; at 100.0 µM 52% | [6]; at 1.2 µM -1% | [6]; at 3.7 µM 0% | [6]; at 11.0 µM 1% | [6]; at 33.0 µM 28% | [7]; [16] -13% | [7]; [17] 21% | [7]; at 50.0 µM 36.1% | [8]; at 1.2 µM 4% | [8]; at 3.7 µM 1% | [8]; at 11.0 µM -7% | [8]; at 33.0 µM 17% | [8]; at 100.0 µM 66% | [9]; [16] 37% | [9]; [17] 21% | [10]; at 1.2 µM -3% | [10]; at 3.7 µM -1% | [10]; [16] -19% | [10]; at 11.0 µM -1% | [10]; at 33.0 µM 6% | [10]; [17] 5% | [10]; at 50.0 µM 18.4% | [10]; at 100.0 µM 59% | [11]; at 1.2 µM 0% | [11]; at 3.7 µM -2% | [11]; at 11.0 µM -4% | [11]; at 33.0 µM 1% | [11]; at 100.0 µM 61% | [12]; at 1.2 µM -1% | [12]; at 3.7 µM -1% | [12]; at 11.0 µM -2% | [12]; at 33.0 µM 10% | [13]; at 1.2 µM -1% | [13]; at 3.7 µM 0% | [13]; at 11.0 µM 0% | [13]; at 33.0 µM 11% | [13]; at 100.0 µM 61% | [14]; [16] -11% | [14]; [17] 50% | [14]; at 50.0 µM 60.6% | [15]; at 1.2 µM -1% | [15]; at 3.7 µM -2% | [15]; at 11.0 µM -2% | [15]; at 33.0 µM 8% | [15]; at 100.0 µM 59%

O=C1Nc2ccc(Br)cc2C1=Nc1cccnc1
active: [10]; [17] 94% | [10]; at 50.0 µM 86.6% | [10]; at 100.0 µM 82%
inactive: [3]; at 1.2 µM -33% | [3]; at 3.7 µM -27% | [3]; at 11.0 µM -36% | [3]; at 33.0 µM -19% | [3]; at 100.0 µM -14% | [4]; at 1.2 µM -41% | [4]; at 3.7 µM -42% | [4]; [16] 52% | [4]; at 11.0 µM -36% | [4]; at 33.0 µM -25% | [4]; [17] 49% | [4]; at 50.0 µM 31.9% | [4]; at 100.0 µM -13% | [5]; at 1.2 µM -54% | [5]; at 3.7 µM -51% | [5]; [16] 47% | [5]; at 11.0 µM -41% | [5]; at 33.0 µM -31% | [5]; [17] 53% | [5]; at 50.0 µM 39.2% | [5]; at 100.0 µM -12% | [6]; at 1.2 µM -55% | [6]; at 3.7 µM -61% | [6]; at 11.0 µM -60% | [6]; at 33.0 µM -48% | [6]; at 100.0 µM -47% | [7]; [16] -3% | [7]; [17] 32% | [7]; at 50.0 µM 37.5% | [8]; at 1.2 µM -5% | [8]; at 3.7 µM 3% | [8]; at 11.0 µM -18% | [8]; at 33.0 µM -8% | [8]; at 100.0 µM 1% | [9]; [16] 32% | [9]; [17] 27% | [9]; at 50.0 µM 10.4% | [10]; at 1.2 µM -53% | [10]; at 3.7 µM -47% | [10]; [16] 33% | [10]; at 11.0 µM -38% | [10]; at 33.0 µM 10% | [11]; at 1.2 µM -21% | [11]; at 3.7 µM -24% | [11]; at 11.0 µM -20% | [11]; at 33.0 µM -30% | [11]; at 100.0 µM -27% | [12]; at 1.2 µM -25% | [12]; at 3.7 µM -15% | [12]; at 11.0 µM -42% | [12]; at 33.0 µM -39% | [12]; at 100.0 µM -31% | [14]; [16] 31% | [14]; [17] 46% | [14]; at 50.0 µM 35.4% | [15]; at 1.2 µM -28% | [15]; at 3.7 µM -39% | [15]; at 11.0 µM -32% | [15]; at 33.0 µM -36% | [15]; at 100.0 µM -26%
